A selection: hits, their analogues and other compounds. The true share with any hit is near 0.93%.
LAP4 TOR yeast = yeast TOR pathway LAP4-GFP modulation | AID 2023 | S. cerevisiae LAP4-GFP multiplex, flow cytometry GFP, 3 h; median GFP as percent of DMSO wells | GFP response vs DMSO, % at 10 µM | actives 0.34% (n = 320,000);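 active means GFP response vs DMSO above a set limit, about the screen mean plus 3 SD, cut at about 150% in these data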
AGP1 TOR yeast = yeast TOR pathway AGP1-GFP modulation; S. cerevisiae AGP1-GFP multiplex flow cytometry, 3 h; GFP as percent of DMSO wells; GFP response vs DMSO, % at 10 µM; actives 0.02% (n = 320,000); AID 2066;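 active means GFP response relative to DMSO above a set limit, near screen average plus 3 SD, cut at about 150% in these data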;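 further: median GFP channel fluorescence of the gated AGP1 strain per well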
RPL19A-GFP yeast = yeast TOR pathway RPL19A-GFP modulation | S. cerevisiae RPL19A-GFP strain, flow cytometry, 3 h; active compounds read low | percent response vs DMSO, % at 10 µM | actives 0.3% (n = 330,000) | AID 2025;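 active means percent response vs DMSO below 50%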;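 further: median channel GFP fluorescence of the barcoded RPL19A-GFP strain; lower means less RPL19A-GFP as with rapamycin TOR inhibition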
MEP2-GFP yeast = alters MEP2-GFP fluorescence in TOR pathway yeast screen; S. cerevisiae MEP2-GFP strain, flow cytometry GFP, 3 h; 100% = DMSO control level; GFP response vs DMSO, % at 10 µM; actives 0.51% (n = 330,000);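 active means GFP response versus DMSO above a set limit, roughly screen mean plus 3 SD, cut at about 180% in these data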;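 further: median GFP fluorescence of the barcode-gated MEP2-GFP cells per well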
CIT2 TOR yeast = yeast TOR pathway CIT2-GFP modulation; actives 0.065% (n = 320,000); S. cerevisiae CIT2-GFP strain, flow cytometry, 3 h; 100 means same as DMSO wells; GFP response vs DMSO, % at 10 µM;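 active means GFP response relative to DMSO above a set limit, near the screen mean plus 3 SD, cut at about 150% in these data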;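 further: ratio of well median GFP fluorescence to mean of DMSO wells on the plate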
LAP4-GFP pick2 = reconfirmed LAP4-GFP TOR pathway modulator in yeast; S. cerevisiae LAP4-GFP strain, flow cytometry GFP, 3 h; shares compounds with LAP4 TOR yeast; actives 20% (n = 590); AID 2621; GFP response vs DMSO, % at 10 µM;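 active means GFP signal as percent of the solvent control above about 150%, meaning raised reporter expression, limit read from the data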
MEP2 cherry2 = reconfirmed MEP2-GFP TOR pathway modulator in yeast; shares compounds with LAP4 TOR yeast; S. cerevisiae MEP2-GFP strain, flow cytometry GFP, 3 h; GFP response vs DMSO, % at 10 µM; actives 10% (n = 590); AID 2622;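 active means GFP signal above 150% of the solvent control wells, that is a rise of more than half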;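 further: median channel GFP fluorescence of all gated yeast cells per well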
RPL19A GFP CP2 = reconfirmed modulator of RPL19A-GFP TOR reporter in yeast | shares compounds with LAP4 TOR yeast | S. cerevisiae RPL19A-GFP strain, flow cytometry GFP, 3 h; active compounds read low; 100% means same as DMSO wells | GFP response vs DMSO, % at 10 µM | actives 3% (n = 590) | AID 2623;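 active means under 65% GFP response relative to DMSO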;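 further: median GFP channel fluorescence per well over the all cells gate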
CIT2 GFP CP2 = yeast CIT2-GFP TOR reporter modulation, second cherry pick; shares compounds with LAP4 TOR yeast; S. cerevisiae CIT2-GFP strain, flow cytometry GFP, 3 h; DMSO control wells read 100%; GFP response vs DMSO, % at 10 µM; actives 8% (n = 590);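 active means GFP response vs DMSO above about 150%, limit read from the data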;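 further: median green fluorescence per well over all gated yeast cells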
AGP1-GFP pick2 = yeast AGP1-GFP TOR reporter modulation, second cherry pick; shares compounds with LAP4 TOR yeast; AID 2643; percent response vs DMSO, % at 10 µM; S. cerevisiae AGP1-GFP strain, flow cytometry GFP, 3 h; 590 tested, under 10 active;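 active means over 150 percent of DMSO response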;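 further: median GFP channel fluorescence over all cells without mother daughter split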
s288c autofluor = yeast s288c autofluorescence artifact, counter-screen; fluorescence change (kMESF span) at 33 µM; S. cerevisiae s288c, 520 nm autofluorescence, flow cytometry, 3 h; active compounds read high; zero means same as solvent-only cells; shares compounds with LAP4 TOR yeast; 610 tested, under 10 active;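 active means fluorescence span over the dose series, or activity score, above about 33, limit read from the data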
Numbers stand for hits; - = inactive; . = no result given.

SMILES	LAP4 TOR yeast	AGP1 TOR yeast	RPL19A-GFP yeast	MEP2-GFP yeast	CIT2 TOR yeast	LAP4-GFP pick2	MEP2 cherry2	RPL19A GFP CP2	CIT2 GFP CP2	AGP1-GFP pick2	s288c autofluor
Cc1ccc(/C=C2\C(=O)ON=C2c2ccccc2)o1	-	-	-	-	-	.	.	.	.	.	.
O=C(CN1N=C(C(F)(F)F)CC1(O)c1ccc([N+](=O)[O-])cc1)c1ccccc1 (stereo unspecified)	-	-	-	-	-	.	.	.	.	.	.
CCCNc1nc(-c2cc(C(=O)Nc3ccccc3)on2)cc(C(C)C)n1	-	-	-	-	-	-	-	-	-	-	.
CC(C)(C)C1CCc2sc(-c3nnc(CCl)o3)cc2C1 (stereo unspecified)	-	-	-	-	-	-	-	-	-	-	.
COc1ccc(NC(=O)CSc2nccn2Cc2ccccc2)cc1	-	-	-	-	-	.	.	.	.	.	.
O=C(/C=C/c1ccc(F)cc1)c1cc(Br)ccc1O	-	-	-	-	-	.	.	.	.	.	.
COC(CNC(=O)c1ccc2c3c(onc13)-c1ccccc1C2=O)OC	229.9	-	-	-	-	.	.	.	.	.	-
CC1CCN(CCCCOc2ccc(F)cc2)CC1	-	-	-	-	-	.	.	.	.	.	.
Cc1ccccc1NC(=O)C(NC1CCCCC1)C(C)C (stereo unspecified)	-	-	-	-	-	-	-	-	-	-	.
O=C(CCS(=O)(=O)c1ccccc1)Nc1nc(-c2ccccn2)cs1	-	-	-	-	-	-	-	-	-	-	-
COc1ccc(NC(=S)N2CCC(C(O)(c3ccccc3)c3ccccc3)CC2)cc1	-	-	-	-	-	.	.	.	.	.	.
O=C1/C(=C/c2ccncc2)SC(=S)N1C1CCCCC1	-	-	-	-	-	.	.	.	.	.	.
Cc1ccc([N+](=O)[O-])cc1N/C=C/C(=O)c1ccco1	-	-	-	-	-	.	.	.	.	.	.
Cc1ccc(N/N=C(\C#N)C(N)=S)c(C)c1	161.0	-	-	-	-	166.3	218.3	-	-	-	-
Cc1ccc(C)c(/C=C/C(=O)c2ccccc(=O)c2O)c1	-	-	-	-	-	-	168	-	152	-	-
COc1ccc(/C=C/C(=O)c2cc(Br)ccc2O)cc1OC	-	-	-	-	-	.	.	.	.	.	.
COc1cccc2sc(Nc3nc(-c4ccccn4)cs3)nc12	168.7	-	-	-	-	.	.	.	.	.	-
O=C(c1ccc(Cl)cc1)N1CCN(c2cccc3[nH]ccc23)CC1	259	-	-	-	-	.	.	.	.	.	-
Oc1c(CN2CCN(c3ccccc3)CC2)cc(Br)c2cccnc12	224.4	-	-	-	-	.	.	.	.	.	-
COc1ccccc1NC(=O)CC(=O)Nc1ccccc1OC	-	-	-	-	-	.	.	.	.	.	.
Cc1ccc(S(=O)(=O)ON2C(=O)c3ccccc3C2=O)c(C)c1	-	-	-	-	-	-	167.7	-	-	-	-
Cc1ccc(/C=C2\SC(=S)N(CC3CCCO3)C2=O)o1 (stereo unspecified)	171.4	-	-	-	-	.	.	.	.	.	-
CCOC(=O)N1CCN(C(=O)CN(c2ccc(Oc3ccccc3)cc2)S(C)(=O)=O)CC1	-	-	-	-	-	.	.	.	.	.	.
COc1cccc2cc(-c3nc4ccccc4o3)c(=O)oc12	-	-	-	-	-	-	-	60	-	-	-
COc1ccc(CCNC(=O)C(=O)c2c(C)[nH]c3ccccc23)cc1	-	-	-	-	-	.	.	.	.	.	.
SMILES	LAP4 TOR yeast	AGP1 TOR yeast	RPL19A-GFP yeast	MEP2-GFP yeast	CIT2 TOR yeast	LAP4-GFP pick2	MEP2 cherry2	RPL19A GFP CP2	CIT2 GFP CP2	AGP1-GFP pick2	s288c autofluor
O=C(O)CCCC(=O)Nc1cccc(-c2nc3ccccc3[nH]2)c1	-	-	-	-	-	.	.	.	.	.	.
CCCCNC(=O)c1cc2c(-c3ccc(Cl)cc3)nn(C)c2s1	157.1	-	-	216.2	151.2	-	-	-	-	-	.
CCOC(=O)c1ccc(N=Cc2nc(-c3ccccc3)oc2OC(C)=O)cc1	207.6	-	-	-	-	.	.	.	.	.	-
CC(C)Oc1ccc(C(=O)/C=C2/C(=O)Nc3ccccc32)cc1	161	-	-	-	-	.	.	.	.	.	-
Cc1ccc(C(=O)NC(c2ccccc2)C(Cl)Cl)cc1 (stereo unspecified)	-	-	-	-	-	.	.	.	.	.	.
O=C(COc1c(Br)cc(Br)c2cccnc12)N1CCc2ccccc2C1	157	-	-	-	-	.	.	.	.	.	-
CC(C)c1ccc(OCc2ccc(C(=O)N3CCCC3)o2)cc1	-	-	-	-	-	.	.	.	.	.	.
CCCc1cc(=O)oc2cc(C)cc(OCC(=O)NC3CC3)c12	-	-	-	-	-	-	-	-	-	-	-
Cc1cc(C)cc(-n2ccnc2SCC(=O)Nc2ccc3c(c2)OCCO3)c1	-	-	-	-	-	.	.	.	.	.	.
Cc1noc(C)c1C(=O)Nc1ccc(N(C)C)cc1	-	-	-	-	162	-	-	-	-	-	.
CC(C)N1CCc2c(sc(NC(=S)NC(=O)c3ccccc3)c2C#N)C1	-	-	-	-	-	.	.	.	.	.	.
O=c1c2ccccc2nc(/C=C/c2ccc([N+](=O)[O-])o2)n1CCCO	193	-	-	230	179	300	353	-	275	-	.
COCCNc1nc(C)cc(-c2cc(C(=O)NCc3ccccc3)on2)n1	229.5	-	-	355.8	-	-	-	-	-	-	.
